CtBP-E1A blk – blocks the CtBP interaction with E1A; AlphaScreen GST-E1A/His-CtBP binding, 1536-well; hits give low values; activity change, % (concentration not given with the values); 0.49% of 340,000 active; AID 651724; in the data active = activity change below about -65%; inconclusive = mostly about -30% to -63%
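Protein mix (5X: 125 nM each GST-E1A, His-CtBP) was incubated with pinned compound 2 h at 37 deg C in dark, in 50 mM Tris pH 8.0 buffer with 300 mM NaCl. Glutathione donor and nickel acceptor beads followed; AlphaScreen signal read after 1 h.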
IL-1B inflam inh – blocks inflammasome-driven IL-1 beta release; THP-1 LPS/ATP IL-1B secretion, AlphaLISA, 16 h; hits give low values; activity change, % at 57.5 µM; 4.7% of 360,000 active; in the data active = activity change below about -50%; inconclusive = mostly about -30% to -49%
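THP-1 cells pretreated 1 hr with compounds (up to 57.5 uM final), then stimulated with LPS (250 ng/mL final) plus ATP (1.25 mM final); secreted IL-1B measured by AlphaLISA after 16 hr, decreased signal indicating inhibition.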
Six1-Eya2 blk – Six1/Eya2 interaction inhibition; Q15475+O00167; AlphaScreen GST-Six1/His-Eya2 binding, biochemical; hits give low values; activity change, % (test concentration not listed); 0.56% of 360,000 active; AID 651725; in the data active = activity change below about -65%; inconclusive = mostly about -30% to -63%
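AlphaScreen with GST-Six1 and His-Eya2 (5X mix: 250 nM and 500 nM), glutathione donor and nickel acceptor beads; buffer 50 mM Tris pH 8.0, 300 mM NaCl, 1 mM TCEP; 1 h at 37 C in the dark.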
DT40 TDP1 no CPT – qHTS for Inhibitors of human tyrosyl-DNA phosphodiesterase 1 (TDP1): qHTS in cells in absence of CPT; DT40 Tdp1-/- hTDP1 cells, no CPT, ATP luminescence, 48 h; Potency, µM (doses to about 46.2 µM), most hits filed as inhibitors; 15% of 420,000 active; note: nearly all actives have a fitted effect of over 55% in size
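Chicken DT40 Tdp1-/- cells complemented with human TDP1, screened without camptothecin (DMSO vehicle only), 400 cells/well. Compounds pin-transferred, cells incubated at 37 °C for at least 48 hr. Growth read as ATP-dependent luminescence (CellTiter-Glo, 30 min at RT).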
DT40 TDP1 CPT – growth inhibition of DT40 Tdp1-/-;hTDP1 cells with camptothecin (screen for TDP1 inhibitors) | AID 686979 | chicken DT40 Tdp1-/-;hTDP1 cells + 20 nM CPT, ATP luminescence, 48 h | 12% of 420,000 active | Potency, µM (highest dose often 46.2 µM), actives largely listed as inhibitors; note: nearly all actives have a fitted effect of over 55% in size
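Chicken DT40 Tdp1-/- cells complemented with human TDP1, 400 cells/well, exposed to compounds plus 20 nM camptothecin for at least 48 h at 37 C; viability read as ATP content by CellTiter-Glo luminescence.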
TDP1 block – inhibitors of human tyrosyl-DNA phosphodiesterase TDP1; Q9NUW8; recombinant TDP1, AlphaScreen DNA substrate cleavage; Potency, µM (series often up to 130 µM), hits mostly inhibitors; 0.28% of 350,000 active; AID 485290; note: nearly all actives have a fitted effect of over 40% in size
Target sequence (Q9NUW8 whole entry, looked up): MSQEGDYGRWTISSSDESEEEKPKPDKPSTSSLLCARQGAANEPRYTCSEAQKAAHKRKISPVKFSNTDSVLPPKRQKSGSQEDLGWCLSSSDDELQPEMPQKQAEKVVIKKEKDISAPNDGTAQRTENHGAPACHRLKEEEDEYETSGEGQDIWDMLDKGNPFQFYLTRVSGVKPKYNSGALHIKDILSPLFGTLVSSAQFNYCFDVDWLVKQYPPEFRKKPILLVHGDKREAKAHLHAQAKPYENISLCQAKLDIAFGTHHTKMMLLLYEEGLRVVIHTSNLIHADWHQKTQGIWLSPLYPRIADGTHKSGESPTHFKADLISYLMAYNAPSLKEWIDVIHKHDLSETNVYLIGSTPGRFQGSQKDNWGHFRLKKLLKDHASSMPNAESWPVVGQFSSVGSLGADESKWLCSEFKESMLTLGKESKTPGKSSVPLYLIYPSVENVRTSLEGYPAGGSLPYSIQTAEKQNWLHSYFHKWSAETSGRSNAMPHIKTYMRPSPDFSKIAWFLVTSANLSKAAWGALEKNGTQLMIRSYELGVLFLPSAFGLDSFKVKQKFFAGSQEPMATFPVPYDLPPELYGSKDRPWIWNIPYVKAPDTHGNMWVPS
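Recombinant E. coli-expressed Tdp1 (1 nM) preincubated with compound 15 min at RT, then 5'-biotin/3'-phosphotyrosine-FITC DNA substrate (15 nM) added for 5 min. AlphaScreen beads (10 ug/ml) added, 10 min RT; tyrosine-FITC cleavage read as signal loss.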
Numbers stand for hits; i = inactive; ? = inconclusive; nt = not tested or not shown; [ ] = dose if it differs, or a comment. An excerpt weighted towards active compounds, which were near 18% of everything screened. Unless noted, calls come from the whole dose curve; as a rule, active = well fitted curve in the direction sought with a large enough effect; inconclusive = small, poorly fitted or top-dose-only effect, or another doubt; inactive = no such curve, though single readings can be large; an effect the other way counts as inactive or inconclusive.

SMILES | CtBP-E1A blk | IL-1B inflam inh | Six1-Eya2 blk | DT40 TDP1 no CPT | DT40 TDP1 CPT | TDP1 block
CCOc1cc(CNCCCN2CCOCC2)ccc1OCC(=O)Nc1cccc2ccccc12 | i | i | i | 3.7µM | 23µM | i
Cc1nc2nc(SCc3c(F)cccc3Cl)nn2c(C)c1Cc1ccccc1 | nt | nt | nt | 8.2µM | 13µM | i
CCOC(=O)C1(CCCc2ccccc2)CCN(Cc2cn(CC)nc2C)CC1 | i | -77 | i | ? | ? | i
COc1cccc(NC(=O)CN(C)C(=O)c2ccc3ccccc3c2)c1 | i | i | i | i | i | i
COc1ccc(/C(O)=C/C(=O)C(=O)NNC(=O)c2ccccc2)cc1 | i | i | i | i | i | nt
CCCCCCCCC1=NCCc2c1[nH]c1ccccc21 | i | -94.1 | i | 20.6µM | ? | nt
Cc1ccc2nc(N(CCCN(C)C)C(=O)c3ccc4ncsc4c3)sc2c1 | i | i | i | ? | 16µM | i
CCC[C@@H](CN1CCC[C@H]1CN1C(N)=NC[C@@H]1Cc1ccccc1)N1C[C@@H]([C@H](C)CC)N(CCc2ccc(Cl)c(Cl)c2)C1=N | i | ? | i | ? | ? | i
OCCN(Cc1cccnc1)Cc1ccccn1 | i | i | -89 | ? | ? | nt
COCCNC(=S)N(CCc1c(C)[nH]c2ccc(C)cc12)Cc1cc(OC)c(OC)c(OC)c1 | i | i | i | ? | 18µM | i
O=C(N/N=C/c1cc(Br)c(O)c(Br)c1)c1cccc(C(F)(F)F)c1 | i | i | i | i | i | i
CN(C)c1ccc(N=Nc2ccc(/C=C/c3ccnc4ccccc34)cc2)cc1 | nt | nt | nt | 18µM | ? | nt
COCCOC(=O)c1c(C)oc2ccc(OC(=O)c3c(OC)cccc3OC)cc12 | i | i | i | 16µM | ? | i
Nc1ncnc2c1ncn2C1C=C(CO)C(O)C1O (stereo unspecified) | i | i | i | 0.164µM | 0.0366µM | nt
CCNC(=O)CON=C1c2ccccc2-c2ccccc21 | i | i | i | ? | ? | i
CN(C)C(=O)c1ccc(-c2ccc3ncnc(NCc4cccs4)c3c2)cc1 | nt | nt | nt | i | i | nt
COc1ccc(C(=O)NCCNC(=O)c2ccc(OC)cc2)cc1 | i | i | i | i | i | nt
CCCCN(C(=O)c1ccco1)c1nnc(-c2cc(OC)c(OC)c(OC)c2)s1 | i | i | i | ? | i | i
Cc1cc(C)nc(SCC(=O)N/N=C\C(Br)=C\c2ccccc2)n1 | i | i | i | 14.6µM | 6.51µM | i
COc1ccccc1N(C(=O)c1cncc(Br)c1)c1nc(-c2ccc(C)cc2)cs1 | nt | i | i | 18.4µM | 20.6µM | i
COc1ccccc1/C=C/C(=O)N1CCc2cc(OC)c(OC)cc2C1C (stereo unspecified) | i | -70 | i | ? | ? | i
CCCCC[n+]1ccn(C2=C([O-])c3ccccc3C(=O)/C2=N\S(=O)(=O)c2ccc(Cl)cc2)c1 | i | i | i | 2.9µM | 4.6µM | nt
COC(=O)c1cc([N+](=O)[O-])ccc1N1CCN(Cc2ccccc2)CC1 | i | i | i | ? | ? | i
COc1cc(/C=N/NC(=O)c2cnn3c(C)cc(-c4ccccc4)nc23)ccc1O | i | -57 | i | 16µM | 23µM | i
COc1ccc(C(=O)c2[nH]c(N)c(C(=O)NCCc3c[nH]c4ccccc34)c2-c2ccc(OC)c(OC)c2)cc1 | i | ? | ? | 8.2µM | 16µM | nt
SMILES | CtBP-E1A blk | IL-1B inflam inh | Six1-Eya2 blk | DT40 TDP1 no CPT | DT40 TDP1 CPT | TDP1 block
CCOc1cc(Br)cc(/C=C2\SC(=Nc3ccccc3)NC2=O)c1O | nt | i | i | ? | ? | nt
COc1ccc(C#CC2C=CC(Oc3cc(C)cc(C)c3)C(CO)O2)cc1 (stereo unspecified) | nt | nt | nt | nt | nt | i[21 µM]
CCCOc1cccc(C(=O)Nc2cccc3cccnc23)c1 | nt | nt | nt | ? | 23µM | i
CCN1C(c2ccccc2)=C(c2ccccc2)S/C1=C/C=C1\SC(=S)N(C)C1=O | ? | i | ? | 10.3µM | 10.3µM | i
COc1ccc(/C=C/c2c(-c3cccc(C)c3)oc3ccc(N4CCOCC4)cc23)cc1 | i | i | i | i | ? | nt
CCN(CCCNC(=O)c1cc2cc3ccc(OC)cc3nc2s1)c1cccc(C)c1 | nt | nt | nt | ? | ? | i[12.3 µM]
O=C(COc1ccc2c(c1)C(=O)CC1(CCCCC1)O2)NCc1ccccc1 | i | i | i | 21µM | ? | i
COc1ccc(NC(=O)CSc2ccc(-c3sc(C)nc3C)nn2)cc1 | i | i | i | ? | i | i
CN1CCN(C(=O)CSc2cc(=O)n(C)c3ccccc23)CC1 | i | i | i | i | i | i
Cc1ccc(CNc2ncnc3c2cnn3-c2ccccc2)cc1 | i | i | i | i | i | i
COC(=O)C1=CN(c2cccc(C(F)(F)F)c2)C=C(C(=O)OC)C1c1ccc(O)c(OC)c1 | i | -51 | i | ? | ? | nt
CCOc1ccc(NC(=O)COc2ccc(C(=O)NCC3CCCO3)cc2OC)cc1 (stereo unspecified) | i | i | i | i | i | i
COc1ccc(C2C(C(=O)c3ccco3)=C(O)C(=O)N2CCN2CCOCC2)c(OC)c1 (stereo unspecified) | i | i | i | i | i | nt
Cc1cccc(N2CCN(C(=O)Cn3ccc4ccccc4c3=O)CC2)c1C | i | i | i | ? | 13µM | i
Cc1nc(C)c(-c2ccc(SCC(=O)Nc3cccc(Cl)c3)nn2)s1 | i | i | i | ? | 26µM | i
O=C(NCCc1ccc(Cl)cc1)C1(c2cccs2)CCOCC1 | nt | nt | nt | i | i | i
CCOc1ccc(NC(=O)CC(c2ccccc2)c2ccc(F)cc2)cc1 (stereo unspecified) | i | i | i | 15µM | i | i
C=CCSC1=N/C(=C\c2cccnc2)C(=O)N1c1ccc(OC)cc1 | i | i | i | ? | i | i
CN(C)CCCN(C(=O)c1cccs1)c1nc(-c2ccccc2)cs1 | i | ? | i | ? | ? | i
Nc1c(C(=O)NCc2ccco2)nnn1CC(=O)Nc1ccc2c(c1)OCO2 | nt | i | i | i | i | i
COc1cccc(NC(=O)CSc2c(C)cnc3c2c(=O)n(C)c(=O)n3C)c1 | nt | nt | nt | ? | ? | i
COc1cc(C2C(C(=O)Nc3ccccc3C)=C(C)Nc3ncnn32)ccc1OCC(N)=O (stereo unspecified) | nt | nt | nt | i | i | i
CCOC(=O)c1cc(-c2ccccc2)sc1NC(=O)C(C)OC(=O)c1cccnc1Cl (stereo unspecified) | i | i | i | 23µM | 23µM | i
CCN(CC)S(=O)(=O)c1ccc2[nH]cc(C(=O)NC3CC3)c(=O)c2c1 | nt | i | i | ? | ? | nt
CCC(C)(C)n1nnnc1C(c1ccc2ncccc2c1)N1CCN(c2ccc(O)cc2)CC1 (stereo unspecified) | i | i | i | i | i | nt
CCn1cc(C(=O)N2CCCC(C(=O)c3ccc4ccccc4c3)C2)cn1 (stereo unspecified) | i | i | i | i | i | i
O=C(Nc1c(Cl)ccc2nsnc12)c1ccc(Br)o1 | i | i | i | i | i | nt
CC(C)CN(C(=O)COC(=O)CCSc1ccc(F)cc1)c1c(N)n(Cc2ccccc2)c(=O)[nH]c1=O | i | i | i | ? | i | i[0.505 µM]
CCOC(=O)c1sc(NC(=O)C2CCC2)cc1C | nt | ? | i | 21µM | i | i

Assay outcomes as filed in PubChem.
